Results on 12 compounds are retold here after PubChem BioAssay (NCATS).

SMILES strings stand for the structures. Records with an inconclusive call do not appear. Where a call stands in place of a potency, no number is given. Calls of active or inactive are those of the source. Calls come from the whole dose curve; as a rule, active = well fitted activation curve with a large enough effect; inconclusive = small, poorly fitted or top-dose-only effect; inactive = flat fitted curve, though single readings scatter.

The assay can be described thus: Primary redox qHTS assay for identification of artifact compounds. (AID 1845223). As to conditions: Amplex Red/HRP redox cycling with DTT, fluorescence; series mostly up to 53.8 µM. The essentials:
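Amplex Red (25 uM) and HRP (250 mU/mL) in HBSS, with compounds for 15 min, then 250 uM DTT for 30 min, room temperature, dark. Fluorescence 525/598 nm read; normalized to DMSO and 10 uM DA3003; Hill fit.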
In general terms: qHTS replaces the single test concentration by a dilution series.
As for `OC[C@H]1O[C@@H](Oc2cc(O)cc(/C=C/c3ccc(O)cc3)c2)[C@H](O)[C@@H](O)[C@@H]1O`, the Potency result was “inactive”. Consider `C/C=C/C1=CC2=C(CO1)C(=O)[C@](C)(O)[C@H](OC(=O)c1c(O)cc(OC)c(O)c1C)C2`, for which the Potency entry was “inactive”. As for `COc1c(C)c2c(c(O)c1C/C=C(\C)CC/C=C(\C)CCC(=O)O)C(=O)OC2`, the Potency result is “inactive”.

As to `COc1cc(C2Oc3c(O)cc(CCCO)cc3C2CO)ccc1O[C@H]1O[C@H](C)[C@@H](O)[C@H](O)[C@@H]1O` (some centres not stated), the Potency entry is “inactive”. For the compound `CC1CCC(=O)CC(O)C(O)CC(=O)O1` (configuration not stated), the Potency entry is “inactive”.

In the case of `C=CC(C)(C)C1(CC2NC(=O)C3CCCN3C2=O)C(=O)Nc2cc3c(cc21)C=CC(C)(C)O3` (configuration not stated), the Potency entry is “inactive”. `CCCCS(=O)(=O)Nc1ncnc(OCCOc2ncc(Br)cn2)c1-c1ccc(Br)cc1`: the Potency result was “inactive”. In the case of `CN1C(=O)c2ccccc2NC(=O)[C@]12O[C@@H]2c1cccc(O)c1`, the Potency entry was “inactive”.

As for `COc1cc(CC(COC2OC(CO)C(O)C(O)C2O)c2cc(/C=C/CO)cc(OC)c2O)ccc1O` (configuration not stated), the Potency result was “inactive”. The result for `CC1(C)CCC(C)(C)c2cc([C@@H](O)C(=O)Nc3ccc(C(=O)O)cc3F)ccc21` reads “inactive”; that for `CC1(C)C(=O)C(C)(C)c2cc(C(=O)Nc3ccc(C(=O)O)cc3)ccc21`, “inactive”; that for `CC(NCc1ccc(OCc2cccc(F)c2)cc1)C(N)=O` (configuration not stated), “inactive”.
